Laboratory results published in PubChem BioAssay AID652105 (National Center for Advancing Translational Sciences (NCATS), 2013).
About 4,100 (1.2%) of roughly 330,000 compounds were called active. Roughly 2% stayed inconclusive and do not appear here. What follows is part of a selection rich in actives, with near analogues and random picks from the rest. A number with no mark means an inactive call. How the source made its calls: active means max response of -50% or lower; inconclusive means between -30% and -50%; inactive means -30% or higher.

What follows are compounds tested against Phosphatidylinositol 5-phosphate 4-kinase type-2 alpha (Homo sapiens) (UniProt P48426) (assay: qHTS for Inhibitors of phosphatidylinositol 5-phosphate 4-kinase (PI5P4K)). Conditions: PI5P4Kalpha enzyme, ADP-Glo luminescence, 60 min; hits give low values.
Chain of Phosphatidylinositol 5-phosphate 4-kinase type-2 alpha (Homo sapiens) (P48426 whole entry, looked up): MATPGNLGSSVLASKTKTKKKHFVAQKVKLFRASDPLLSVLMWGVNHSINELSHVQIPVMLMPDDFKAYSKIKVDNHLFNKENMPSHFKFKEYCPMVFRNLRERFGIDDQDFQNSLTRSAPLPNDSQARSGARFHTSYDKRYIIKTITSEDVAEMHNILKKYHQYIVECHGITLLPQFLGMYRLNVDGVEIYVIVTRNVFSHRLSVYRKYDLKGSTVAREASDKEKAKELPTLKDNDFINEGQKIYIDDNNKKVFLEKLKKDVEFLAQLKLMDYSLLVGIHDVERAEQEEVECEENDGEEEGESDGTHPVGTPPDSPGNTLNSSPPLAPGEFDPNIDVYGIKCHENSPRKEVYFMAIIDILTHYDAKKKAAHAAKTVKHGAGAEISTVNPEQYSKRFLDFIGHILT
Procedure, shortened: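 Controls without substrate or without enzyme flank wells where PI5P4Kalpha converts substrate using 5 microM ATP (final). Incubation lasts 60 minutes at room temperature; ADP formed is read by ADP-Glo luminescence.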
Further: value at the top dose of about 77 µM.
On the % scale 0 is the no-effect control and ±100 the full control effect.

| Compound | max response |
| --- | --- |
| NC(=O)CSc1nnc(NC(=O)c2ccc3ccccc3c2)s1 | -9.56% |
| CNc1cc(-c2c(OC)cccc2OC)ncn1 | 3.83% |
| COC(=O)C1(C(=O)OC)C[C@H](c2ccccc2)N(Cc2ccccc2OC)[C@@H]1c1ccccc1 | 15.9% |
| CC(C)C[C@@H]1COc2cc(N3CCC[C@@H]3CO)ccc2S(=O)(=O)N1 | 2.99% |
| N#CCc1c(C#N)c(N)nc(N2CCCC2)c1C#N | -5.04% |
| CCCOc1ccc(Cn2c(O)cc(=O)[nH]c2=O)cc1 | -26.6% |
| CCN(CC)CCN(C)C(c1ccnc2ccccc12)c1nnnn1-c1ccc2c(c1)OCCO2 (centres undefined) | -0.0355% |
| CC(=O)c1ccc(S(=O)(=O)N2CCC(Oc3ccc(-n4cnnn4)cc3)CC2)cc1 | -1.39% |
| O=C(N/N=C/c1ccc(Cl)cc1)c1nc2ccc([N+](=O)[O-])cc2c(=O)[nH]1 | -60.4% (active) |
| CCN1CCCC1CNC(=O)c1ccc2c(c1)NC(=O)/C(=C\c1ccccc1F)S2 (centres undefined) | -0.909% |
| OC[C@@H]1CN(Cc2ccncc2)C[C@H](n2cnc3c(N4CCN(c5ccccc5)CC4)ncnc32)O1 | 3.53% |
| CC(=O)c1sc2nc(SCC(=O)N3CCCCC3)[nH]c(=O)c2c1C | -59.2% (active) |
| CC1=C(C(=O)N(C(C)C)C(C)C)CC(CC(=O)NCC2CCCCC2)C(=O)N1Cc1ccccc1 (centres undefined) | -7.86% |
| CCCCc1c(-c2ccc(Br)cc2)ncn1CCc1ccccc1OC | 11.5% |
| O=C(Nc1cc(Br)ccc1F)c1nc[nH]c1C(=O)NCc1ccccc1 | 32.1% |
| CC(Sc1nnnn1C1CCCCC1)C(=O)O (centres undefined) | -91% (active) |
| CCc1nnc(NS(=O)(=O)c2ccc(NC(=O)c3cccc(OC(F)(F)C(F)F)c3)cc2)s1 | -19.6% |
| Cc1ccc(/C=C/C(=O)Nc2cc(S(=O)(=O)N3CCCCCC3)ccc2OCC(F)(F)F)o1 | 2.97% |
| O=S1(=O)CC(N2CCN(Cc3ccccc3F)CC2)CN1Cc1cn(Cc2cccc(C(F)(F)F)c2)nn1 (centres undefined) | 4.9% |
| Cc1noc(C)c1-c1ccc(C(=O)NCc2ccncc2)c2occc12 | 1.04% |
| O=C1CSC(=S)N1/N=C/c1ccc(O)c([N+](=O)[O-])c1 | -104% (active) |
| O=C(O)c1ccc2c(=O)n3c(nc2c1)/C(=C/c1ccc(OC(F)F)cc1OC(F)F)CC3 | -50.1% (active) |
| CC(C)C1Cc2[nH][nH]c(=O)c2C(c2ccc(Cl)cc2)O1 (centres undefined) | -8.68% |

| Compound | max response |
| --- | --- |
| COc1cccc(-c2nc3nc(C)cc(C)n3c2NC2CCCCC2)c1 | -7.02% |
| N#CC1=C(N)Oc2[nH]c(=S)[nH]c(=O)c2C12C(=O)Nc1ccccc12 (centres undefined) | -89.2% (active) |
| COc1ccc(S(=O)(=O)N(C)CC(=O)N2CCCC2)cc1Cl | -1.95% |
| Cc1ccc(N=Cc2c(O)cc(C)oc2=O)c(C)c1 | -7.86% |
| N=c1c2c3c(sc2ncn1N)CCCC3 | -4.92% |
| NC(c1csc(NC(=O)Nc2cccc(C(F)(F)F)c2)n1)C1CCCCC1 (centres undefined) | 10.5% |
| CCc1c(N=O)c(-c2ccccc2)n(O)[n+]1[O-] | -5.54% |
| CC1=C/C(=N\OS(=O)(=O)c2ccccc2)C=CC1=O | -78.8% (active) |
| Nc1c(N(Cc2ccco2)C(=O)c2cccc(F)c2)c(=O)[nH]c(=O)n1Cc1ccccc1 | -14.9% |
| Cc1cccc(C)c1-n1nnnc1C1(C)CCC(=O)N1CCOc1ccccc1 (centres undefined) | 6.34% |
| CCOC1=C2[C@@H](CN(S(=O)(=O)c3ccc(C)cc3)[C@H]2c2ccccc2F)[C@H]2C(=O)N(Cc3ccccc3)C(=O)[C@H]2C1 | -0.38% |
| C[C@@H]1CN([C@@H](C)CO)C(=O)CCCn2nncc2CO[C@@H]1CN(C)S(=O)(=O)c1ccc(-c2ccccc2)cc1 | -0.942% |
| NNc1cccc(C=Cc2ccccc2)cc1=O | -74.4% (active) |
| COc1ccc(S(=O)(=O)N(C)C[C@H]2OCc3cnnn3CCCC(=O)N([C@H](C)CO)C[C@H]2C)cc1 | 3.6% |
| CCc1c(-c2ccc(F)cc2)ncn1Cc1cccc(-c2ccccc2)c1 | -9.99% |
| O=C1NN(c2ccccc2)C(=O)/C1=C/c1ccc(-c2cccc(C(=O)O)c2)o1 | -59.1% (active) |
| Cc1cc(C(=O)N2CCCC2(C)C(=O)O)c(C)o1 (centres undefined) | -1.39% |
| O=C1CSC(=S)N1c1ccc(O)cc1 | -3.72% |
| COc1ccc(C)cc1-n1nnnc1SCc1nc2ccccc2c(=O)[nH]1 | -6.87% |
| CCCC(=O)N1CCC1(C)C(=O)NCc1ccc(SC)cc1 (centres undefined) | 0.695% |
| CCCCOCCCNC(=O)C[C@@H]1C[C@@]2(C(=O)OCC)CCCC=C2N(CCC2=CCCCC2)C1=O | 1.62% |
| CCOc1ccc(-n2c(O)c(/C=N/Nc3nc(C)cc(C)n3)c3ccccc3c2=O)cc1 | 3.69% |
| CCOC(=O)c1ccc(Nc2cc3ccccc3c(=O)[nH]2)cc1 | 3.2% |

| Compound | max response |
| --- | --- |
| O=C1NC[C@H](CCCCN2C[C@H](Cc3ccc(O)cc3)N(CCc3ccccc3)C(=O)C2=O)N(CCc2ccccc2)C1=O | -2.29% |
| CC(=O)NCCc1nc2cc(NC(=O)c3ccccc3)ccc2n1C | -3.2% |
| COC(=O)c1ccc(CN2C(=O)C(Cc3ccccc3)ON=C2c2ncccc2C)o1 (centres undefined) | -4% |
| COc1ccc(OCc2n[nH]c(=S)n2N)cc1 | -58.2% (active) |
| CC(C)NC(=O)Nc1ccc2c(c1)C(=O)N([C@H](C)CO)C[C@H](C)[C@@H](CN(C)Cc1ccc(C(F)(F)F)cc1)OCCCC[C@@H](C)O2 | 10.4% |
| Cc1cc(O)c(C(=O)/C=C/c2c(F)c(F)c(F)c(F)c2F)c(=O)o1 | -77.8% (active) |
| CCOc1ccc(-n2c(O)c(/C=N/Nc3nnc(C)c(=O)[nH]3)c3ccccc3c2=O)cc1 | -64% (active) |
| COc1cccc(/C=N/NC(=O)c2[nH]nc3c2CCc2ccccc2-3)c1O | -53% (active) |
| CN1CCN(c2ccc3c(c2)OC[C@H](Cc2ccccc2)NS3(=O)=O)CC1 | 6.74% |
| COc1cc(NC(=O)c2cc(-c3ccc(F)cc3OC(C)C)n[nH]2)cc(OC)c1OC | -6.5% |
| CCOC(=O)C=Cc1ccc(C(=O)OCC)[nH]1 | 2.97% |
| COc1cc(CN2CC(C)CC(C)C2)cc([N+](=O)[O-])c1O (centres undefined) | 0.224% |
| COc1ccc(/C=N/NC(=O)c2ccc3c(c2)OCCO3)c(OC)c1 | 3.95% |
| CCNC(=O)C1(C)CCCN(Cc2noc(-c3ccccc3OC)n2)C1 (centres undefined) | -0.357% |
| O=C(Nc1cccc2ccccc12)c1[nH]c(-c2ccccc2)c2c1C(=O)N(C1CC1)C2=O | -0.344% |
| CN(CC(=O)Nc1cccc(F)c1)C(=O)CC1CCCC1 | 2.62% |
| O=C(c1ccccc1)N1CCN(c2cc(-c3ccccc3)nc3cc(-c4cccc(Cl)c4)nn23)CC1 | 6.72% |
| COc1ccc(-c2cc3c(c4c2ccn4C)C2CCC3C2)cn1 (centres undefined) | 19.1% |
| Nc1ncnc2c1ncn2[C@@H]1O[C@H](C(=O)NS(=O)(=O)c2c(Cl)nc3sccn23)[C@@H](O)[C@H]1O | -5.36% |
| CC(C)CCNC(=O)c1[nH]c(C(F)(F)F)nc1-c1ccccc1 | -8.89% |
| COC(=O)c1sc2[nH]c(=S)n(N)c(=O)c2c1C | -60.5% (active) |
| COc1cccc(CN(C)C(=O)CC[C@H]2O[C@@H](n3cnc4c(NC(=O)c5ccccc5)ncnc43)[C@H](O)[C@@H]2O)c1 | -6.93% |
| COc1cccc(-c2cnc3c(NC(C)=O)cc(-c4cc(F)ccc4OC)cn23)c1 | 0.465% |

| Compound | max response |
| --- | --- |
| COc1ccc(NC(=O)C2Cc3c(-c4ccc5c(c4)OCO5)ccnc3O2)cn1 (centres undefined) | -13.8% |
| CN(Cc1ccccc1F)c1cc2c(c3c1ccn3C)C1CCC2O1 (centres undefined) | -0.125% |
| CCOC(=O)/C(N=Nc1cc(C(=O)O)cc(C(=O)O)c1)=C(\O)CCl | -52.4% (active) |
| COc1cc(OC)c(C(=O)NNC(=O)c2ccc(NS(=O)(=O)c3cccs3)cc2)cc1OC | -9.62% |
| COCCNC(=O)C1C(=O)Nc2ccccc2C(=O)N1c1ccc2c(c1)OCCO2 (centres undefined) | 7.16% |
| CCCCCCN1CCN(C2CN(Cc3cn(CCCCCC)nn3)S(=O)(=O)C2)CC1 (centres undefined) | -1.03% |
| O=C(NCc1cccs1)c1ccc(Br)o1 | 4.81% |
| O=C(O)c1ccccc1/C=N/Nc1ccc(S(=O)(=O)Nc2ccc(Cl)cc2)cc1[N+](=O)[O-] | -7.22% |
| COc1cc(/C=C2/C(=O)NN(c3ccc(F)cc3)C2=O)cc([N+](=O)[O-])c1O | -57.5% (active) |
| CSc1ccc(CN2CCC2(C)C(=O)NCc2ccccc2Br)cc1 (centres undefined) | 17.1% |
| COCCNc1ncnc2c1ncn2[C@H]1CN(Cc2ccc(OC)cc2)C[C@@H](CO)O1 | 2.79% |
| CCOP(=O)(OCC)C(Cc1ccccc1)N=C(c1ccccc1)c1ccccc1 (centres undefined) | 10.7% |
| CC(=O)C1=CCC(c2ccccc2)N(S(=O)(=O)c2ccc(C)cc2)C1 (centres undefined) | -0.133% |
| O=C(COC(=O)c1cc(S(=O)(=O)N2CCCCC2)ccc1Cl)NCc1ccco1 | -24.6% |
| Cc1cc(C)n2c(Nc3c(C)cccc3C)c(CCc3ccccc3)nc2n1 | 0.703% |
| O=C(Nc1ccc(S(=O)(=O)Nc2nccs2)cc1)c1cc(-c2ccncc2)nc2ccccc12 | -67.1% (active) |
| O=C(NNC(=S)NCc1ccco1)C(c1ccccc1)c1ccccc1 | -8.48% |
| COc1ccc(-c2ccc3[nH]c4c(c3c2)CCN2C[C@H]3[C@H](C)ON(C)[C@H]3C[C@@H]42)cc1 | 0.74% |
| COc1ccc(-c2ccc(CN3C(CC(C)C)C(=O)N(Cc4cn(CC5CCCCC5)nn4)CCS3(=O)=O)cc2)cn1 (centres undefined) | -0.614% |
| Nc1c(NCCc2ccccc2)c2ccccc2oc1=O | -0.531% |
